Compound activity: PubChem BioAssay, National Center for Advancing Translational Sciences (NCATS)
This is a sample that favours compounds with a hit; in the whole collection about 7.4% have one here.
SMN2 splice up – qHTS Assay for Enhancers of SMN2 Splice Variant Expression; HEK293 SMN2-luciferase splicing reporter, luminescence, 30-36 h; Potency, µM (highest dose often 46.1 µM), actives largely listed as activators; actives 2.8% (n = 210,000); note: nearly all actives have a fitted effect of over 55% in size
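qHTS luciferase splicing reporter: luminescence rises when SMN2 exon 7 is included in transfected HEK293 cells. Compound exposure lasted 30-36 h at 37C, with 4.5 mM final sodium butyrate as control, followed by a ONE-Glo read.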
NPC1 promoter act – qHTS Assay for NPC1 Promoter Activators | Potency, µM (titrated, usually from 9.22 µM), actives largely listed as activators | AID 485313, 2010 | actives 2.4% (n = 320,000) | Huh7 NPC1 promoter luciferase reporter, 24 h; note: nearly all actives have a fitted effect of over 60% in size
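Quantitative HTS used a cell-based reporter: Huh7 cells stably bearing the NPC1 promoter upstream of luciferase were treated with compounds for 24 h, and promoter activation was read as luminescence.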
FLuc modulator – qHTS profiling assay for firefly luciferase inhibitor/activator using purifed enzyme and Km concentrations of substrates (counterscreen for miR-21 project); Luciferin 4-monooxygenase (Photinus pyralis), P08659; Potency, µM (highest dose often 57.5 µM), usual class: inhibitors; actives 6.9% (n = 360,000); purified FLuc, Km substrates, luminescence inhibition; note: nearly all actives have a fitted effect of over 55% in size
Target sequence (P08659 whole entry, looked up): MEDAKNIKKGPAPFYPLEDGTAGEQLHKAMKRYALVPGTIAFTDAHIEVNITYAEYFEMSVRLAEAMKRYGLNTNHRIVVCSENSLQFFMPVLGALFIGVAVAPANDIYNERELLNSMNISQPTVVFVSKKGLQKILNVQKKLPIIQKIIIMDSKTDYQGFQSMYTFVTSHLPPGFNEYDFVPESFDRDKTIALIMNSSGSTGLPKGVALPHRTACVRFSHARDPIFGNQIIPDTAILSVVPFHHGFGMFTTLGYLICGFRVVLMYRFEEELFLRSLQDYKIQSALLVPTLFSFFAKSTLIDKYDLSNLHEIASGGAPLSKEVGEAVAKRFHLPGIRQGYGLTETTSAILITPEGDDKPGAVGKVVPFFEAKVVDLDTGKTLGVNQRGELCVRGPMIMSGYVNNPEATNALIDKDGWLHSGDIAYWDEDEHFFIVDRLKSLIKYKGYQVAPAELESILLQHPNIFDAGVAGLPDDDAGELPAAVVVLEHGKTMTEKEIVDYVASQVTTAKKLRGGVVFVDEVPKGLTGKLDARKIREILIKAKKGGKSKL
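Purified P. pyralis luciferase, 10 nM final, with Km-level 10 uM D-luciferin and 10 uM ATP in 50 mM Tris acetate pH 7.5, 10 mM Mg acetate, 0.01% Tween-20, 0.05% BSA; 6-point qHTS titration about 60 µM downward; luminescence read.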
Rab9 promoter act – qHTS Assay for Rab9 Promoter Activators; actives 2.8% (n = 320,000); Huh7 Rab9 promoter-luciferase reporter, luminescence, 24 h; Potency, µM (top dose mostly 9.22 µM), hits mostly activators; note: nearly all actives have a fitted effect of over 60% in size
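Cell-based reporter: Huh7 stable for Rab9 promoter-driven luciferase, plated in reduced-serum medium with 10% FBS at 1500 cells/well, compound-treated 24 h at 37 °C, luminescence read after 10 min reagent.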
ELG1 genotox – qHTS screen for small molecules that induce genotoxicity in human embryonic kidney (HEK293T) cells expressing luciferase-tagged ELG1 | HEK293T ELG1-luciferase reporter, luminescence, 16 h | Potency, µM (highest dose often 46 µM), most hits filed as activators | actives 1.3% (n = 330,000); note: nearly all actives have a fitted effect of over 60% in size
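Genotoxicity was scored as increased ELG1-luciferase reporter signal, measured by ONE-Glo luminescence (30 min, room temperature). Compound or vehicle exposure of the HEK293T reporter cells lasted 16 hr at 37°C.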
Numbers stand for hits; . = inactive; ? = inconclusive; / = no result given; [ ] = another dose, or the depositor's remark. Calls come from the whole dose curve; as a rule, active = well fitted curve in the direction sought with a large enough effect; inconclusive = small, poorly fitted or top-dose-only effect, or another doubt; inactive = no such curve, though single readings can be large; an effect the other way counts as inactive or inconclusive.

SMILES	SMN2 splice up	NPC1 promoter act	FLuc modulator	Rab9 promoter act	ELG1 genotox
CCCCc1ccc(-c2nc(NC(=O)C3C4CCC(O4)C3C(=O)O)sc2C)cc1 (stereo not drawn)	.	.	21µM	.	16µM
O=C(/C=C/c1ccccc1)c1ccc(O)cc1O	.	/	/	/	/
CC(=O)NNc1ncnc2c1cnn2-c1ccc(C)cc1	/	.	?	.	?
S=c1nc(-c2ccc(Cl)cc2)[nH][nH]1	/	.	.	.	.
Cc1cc(OCc2nc(-c3ccc(NC(=O)c4cccnc4)cc3)no2)ccc1Cl	.	.	.	.	.
Cc1cc(Br)c(NC(=O)c2c(-c3c(Cl)cccc3Cl)noc2C)c(Br)c1	/	.	.	.	.
Cc1ccc(-c2n[nH]c(=S)n2/N=C/c2c(C)[nH]n(-c3ccccc3)c2=O)cc1	.	.	12µM	.	.
C=CCn1c(NCc2c[nH]c3ccccc23)nc2ccccc21	.	.	24µM	.	.
CC(=O)c1cccc(NC(=O)C(=O)Nc2cccc3ccccc23)c1	/	?	?	2.51µM	.
O=C(Nc1ccc(N2CCOCC2)c(Cl)c1)c1ccccc1F	.	3.2µM	9.5µM	3.5µM	5.2µM
COc1ccccc1OCCNC(=O)c1ccc(Br)cc1	/	?	24µM	.[1.84 µM]	?
COC(=O)N/N=C/c1cccc(OC(=O)c2ccc3c(c2)OCO3)c1	/	.	17µM	.	.
O=C(NCCc1ccc(Cl)cc1)c1cc2ccccn2n1	/	.	.	.	.
COc1ccccc1N=CC=C1OC(C)(C)C(C)(C)O1	.	.	.	.	.
CCOC(=O)c1ccc(NC(=O)c2ccc3c(c2)c(C)c(C)n3Cc2ccc(F)cc2)cc1	/	/	.	/	/
COC(=O)C1CCN(c2csc3ccc(C)cc3c2=O)CC1	/	/	6.01µM	/	/
CCOc1ccccc1NC(=O)C(=O)c1cc(C)n(-c2cccc(C)c2C)c1C	/	/	.	/	/
Cc1cc(C(=O)NCc2ccco2)no1	/	.	.	.	.
CC(=O)N=C(N)Sc1nc2ccccc2[nH]1	13µM	2.5µM	15µM	4µM	?
CCn1nc(-c2ccccc2)c(-c2ccccc2)c(C(=O)OCCOC)c1=O	.	/	.	/	/
Nc1ccc(C(=O)Nc2ccc3nc(-c4ccncc4)[nH]c3c2)cc1	?	.	17µM	.	.
COc1ccc(C(=O)c2sc(Nc3ccccc3)nc2C)cc1	/	.	?	.	.
Cc1cccc(N2CCN(C(=O)CCc3c(C)nc4ncnn4c3C)CC2)c1C	.	/	.	/	/
O=C(Nc1cccnc1)c1ccccc1-c1ccccc1	.	.	.	.	.
COc1cccc(C(=O)NCC(=O)NCc2cc(=O)n(C)c(=O)n2C)c1	/	.	.	.	.
SMILES	SMN2 splice up	NPC1 promoter act	FLuc modulator	Rab9 promoter act	ELG1 genotox
CCOc1ccccc1C(=O)N1CCN(CCc2ccccn2)CC1	/	/	.	/	/
Cc1ccc(Nc2nc(CSc3nnnn3C)cs2)cc1	11.2µM	3.55µM	3.38µM	2.82µM	?
Cc1ccc2[nH]c(SCC(=O)N3CCOCC3)nc2c1C	6.3µM	?	15µM	3.5µM	?
COc1ccc(OC)c(C(C)NC(=O)C(C)n2cc([N+](=O)[O-])cn2)c1 (stereo not drawn)	/	.	.	.	.
Cc1ccc(-c2csc(=Nc3ccc(F)cc3)n2Cc2ccc3c(c2)OCO3)cc1C	.	/	.	/	/
O=C1NC2(C=Cc3c(ccc4ccccc34)O2)Oc2ccccc21 (stereo not drawn)	.	?	6µM	.	.
Cc1cc(C(=O)COC(=O)C2=NN(c3ccccc3)C(=O)CC2)c(C)n1CC(F)(F)F	.	.	.	.	.
CC(=O)Nc1ccc(/C=N/NC(=O)c2cc(-c3ccco3)nc3ccccc23)cc1	/	.	2.1µM	.	.
CCSc1nnc(NC(=O)c2cc(C)nc3ccccc23)s1	.	.	.	.	.
Cc1ccc(-c2cc(C(=O)N3CCOCC3)c3ccccc3n2)cc1	.	.	11µM	.	.
COc1ccc(OCC(=O)Nc2ccc(S(=O)(=O)Nc3nc(C)cc(C)n3)cc2)cc1	.	.	.	.	.
